Data from PubChem BioAssay (Tox21).
“And” between values parts separate entries of the source, which are not always exact repeats. Identical values can stand only once. A structure can be active in one record and inactive in another. The source made the active and inactive calls. Unless noted, calls come from the whole dose curve; as a rule, active = well fitted curve in the direction sought with a large enough effect in the repeat runs; inconclusive = weak or mixed curves; inactive = no such curve, though single readings can be large; an effect the other way counts as inactive or inconclusive.

Experiments:
[1] = qHTS assay to identify small molecule antagonists of the glucocorticoid receptor (GR) signaling pathway - cell viability counter screen (AID 720693); note: nearly all actives have a fitted effect of over 55% in size
[2] = qHTS assay for identifying genotoxic compounds that show differential cytotoxicity against isogenic chicken DT40 cell lines with known DNA damage response pathways - wild type cell line (AID 743012); note: nearly all actives have a fitted effect of over 60% in size; note: potency is the fitted concentration of half-maximal effect
How it was run: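 Parental DNA repair-proficient DT40 cells, 300 per well, were pre-incubated ~0.5 h at 37 C/5% CO2, pin-dosed with compounds in DMSO, then incubated 40 h. Viability was read as CellTiter-Glo luminescence after 30 min at room temperature.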

[3] = qHTS assay for identifying genotoxic compounds that show differential cytotoxicity against isogenic chicken DT40 cell lines with known DNA damage response pathways - Rev3 mutant cell line (AID 743014); note: nearly all actives have a fitted effect of over 55% in size; note: potency is the fitted concentration of half-maximal effect
[4] = qHTS assay for identifying genotoxic compounds that show differential cytotoxicity against isogenic chicken DT40 cell lines with known DNA damage response pathways - Rad54/Ku70 mutant cell line (AID 743015); note: nearly all actives have a fitted effect of over 60% in size; note: potency is the fitted concentration of half-maximal effect
[5] = qHTS assay to identify small molecule antagonists of the androgen receptor (AR) signaling pathway using the MDA cell line - cell viability counter screen (AID 743041; note: nearly all actives have a fitted effect of over 45% in size; note: potency is the fitted concentration of half-maximal effect)
How it was run: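 Cells were plated at 3,000 per well and left 5 h. Compounds in DMSO were then pinned in, followed by R1881. After 16 h at 37C, CellTiter-Fluor fluorescence gave viability.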

[6] = qHTS assay to identify small molecule antagonists of the thyroid receptor (TR) signaling pathway - cell viability counter screen (AID 743064); note: nearly all actives have a fitted effect of over 50% in size; note: potency is the fitted concentration of half-maximal effect
How it was run: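 GH3.TRE-Luc rat pituitary cells carrying a TRE-luciferase reporter were treated with compound plus 1 nM T3 (final) for 23.5 h at 37 °C. Viability was then read in the same wells by CellTiter-Fluor fluorescence after a further 30 min.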

[7] = qHTS assay to identify small molecule antagonists of the thyroid receptor (TR) signaling pathway (AID 743065); note: nearly all actives have a fitted effect of over 55% in size; note: potency is the fitted concentration of half-maximal effect
How it was run: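 Antagonism measured as loss of luciferase signal in GH3 cells stably carrying a TRE-luciferase reporter, co-treated with compound and T3 (1 nM final) for 23.5 h at 37 C. Viability was read in the same well by CellTiter-Fluor.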

[8] = system: thyroid hormone receptor (rat, GH3 cells); assay: qHTS assay to identify small molecule agonists of the thyroid receptor (TR) signaling pathway (AID 743066; calls by dose curve)
[9] = qHTS assay to identify small molecule antagonists of the estrogen receptor alpha (ER-alpha) signaling pathway - cell viability counter screen (AID 743074; calls by dose curve;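 note: HEK293 cells carrying ER-alpha-UAS-bla reporter stimulated with 17beta-estradiol; nearly all actives have a fitted effect of over 45% in size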; note: potency is the fitted concentration of half-maximal effect)
[10] = qHTS assay to identify small molecule antagonists of the estrogen receptor alpha (ER-alpha) signaling pathway using the BG1 cell line - cell viability counter screen (AID 743081);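 note: compound given together with 17beta-estradiol as the ER stimulus; nearly all actives have a fitted effect of over 45% in size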; note: potency is the fitted concentration of half-maximal effect
[11] = qHTS assay to identify aromatase inhibitors - cell viability counter screen (AID 743084);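 note: cells stimulated with testosterone during compound exposure; nearly all actives have a fitted effect of over 55% in size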; note: potency is the fitted concentration of half-maximal effect
[12] = target: Estrogen receptor (Homo sapiens) (UniProt P03372); assay: qHTS assay to identify small molecule antagonists of the estrogen receptor alpha (ER-alpha) signaling pathway (AID 743069; active = well fitted curve in the direction sought with a large enough effect in the signal ratio in the repeat runs, not every such curve was filed as active; inconclusive = weak or mixed curves, or effect the other way; inactive = no such curve, though single readings can be large or run the other way; the % refers to the signal ratio; note: potency is the fitted concentration of half-maximal effect)
How it was run: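 ER-alpha-UAS-bla GripTite HEK293 line; 2% charcoal-stripped FBS overnight; plated, 4 hr 37C/5% CO2; cpd in DMSO + 17beta-estradiol, 18 hr 37C; LiveBLAzer B/G FRET substrate 2 hr RT; fluorescence intensity.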

[13] = target: Estrogen receptor (Homo sapiens) (UniProt P03372); assay: qHTS assay to identify small molecule agonists of the estrogen receptor alpha (ER-alpha) signaling pathway (AID 743075; calls by dose curve; note: potency is the fitted concentration of half-maximal effect)
[14] = target: Estrogen receptor (Homo sapiens) (UniProt P03372); assay: qHTS assay to identify small molecule agonists of the estrogen receptor alpha (ER-alpha) signaling pathway using the BG1 cell line (AID 743079); settings: BG1Luc4E2 cells, ERE-luciferase agonist, 22 h; activation: at 70.3 µM (top of the series); note: nearly all actives have a fitted effect of over 20% in size; note: potency is the fitted concentration of half-maximal effect
[15] = qHTS assay to identify small molecule antagonists of the estrogen receptor alpha (ER-alpha) signaling pathway using the BG1 cell line (AID 743080; calls by dose curve;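 note: BG1 cells stimulated with 17beta-estradiol alongside compound; nearly all actives have a fitted effect of over 25% in size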; note: potency is the fitted concentration of half-maximal effect)
How it was run: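 Luciferase inhibition measured with ONE-Glo after 30 min at RT in BG1Luc4E2 cells given test compounds and 17beta-estradiol for 21.5 h at 37 C; CellTiter-Fluor viability read in the same wells beforehand.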

Aromatase (Homo sapiens) = Aromatase (Homo sapiens) (UniProt P11511); assay: qHTS assay to identify aromatase inhibitors (AID 743083); note: nearly all actives have a fitted effect of over 55% in size; note: potency is the fitted concentration of half-maximal effect
[16] = qHTS assay to identify small molecule antagonists of the androgen receptor (AR) signaling pathway - cell viability counter screen (AID 743033; note: nearly all actives have a fitted effect of over 45% in size; note: potency is the fitted concentration of half-maximal effect)
[17] = target: Androgen receptor (Homo sapiens) (UniProt P10275); assay: qHTS assay to identify small molecule agonists of the androgen receptor (AR) signaling pathway using the MDA cell line (AID 743040; note: nearly all actives have a fitted effect of over 20% in size)
How it was run: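 Cells plated, 5 h at 37C/0% CO2; compound or DMSO pinned; 16 h at 37C; ONE-Glo added; luminescence measured after 30 min at room temperature. Reporter line: MDA-kb2 with MMTV-luciferase responsive to AR and GR.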

[18] = target: Androgen receptor (Homo sapiens) (UniProt P10275); assay: qHTS assay to identify small molecule antagonists of the androgen receptor (AR) signaling pathway using the MDA cell line (AID 743042; note: nearly all actives have a fitted effect of over 55% in size; note: potency is the fitted concentration of half-maximal effect)
How it was run: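 Antagonist mode: compounds plus R1881 agonist added to MDA-kb2 AR-luc cells, incubated 16 h at 37C. Luciferase reporter luminescence quantified, with multiplexed CellTiter-Fluor readout for cell viability.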

[19] = target: Androgen receptor (Homo sapiens) (UniProt P10275); assay: qHTS assay to identify small molecule agonists of the androgen receptor (AR) signaling pathway (AID 743036; active = well fitted activation curve with a large enough effect in the signal ratio in the repeat runs, with a control signal flat, not every such curve was filed as active; inconclusive = weak or mixed curves, or effect the other way; inactive = no such curve, though single readings can be large or run the other way; the % refers to the signal ratio)
How it was run: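 HEK293 cells stably carrying a UAS-driven beta-lactamase reporter (GeneBLAzer AR-UAS-bla-GripTite) were plated at 2,000 cells/well, rested 4 h at 37C, then exposed to compounds in DMSO for 16 h. LiveBLAzer B/G FRET substrate was added for 2 h at room temperature; fluorescence read.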

Measured: Potency

Sequence of Aromatase (Homo sapiens) (P11511 whole entry, looked up): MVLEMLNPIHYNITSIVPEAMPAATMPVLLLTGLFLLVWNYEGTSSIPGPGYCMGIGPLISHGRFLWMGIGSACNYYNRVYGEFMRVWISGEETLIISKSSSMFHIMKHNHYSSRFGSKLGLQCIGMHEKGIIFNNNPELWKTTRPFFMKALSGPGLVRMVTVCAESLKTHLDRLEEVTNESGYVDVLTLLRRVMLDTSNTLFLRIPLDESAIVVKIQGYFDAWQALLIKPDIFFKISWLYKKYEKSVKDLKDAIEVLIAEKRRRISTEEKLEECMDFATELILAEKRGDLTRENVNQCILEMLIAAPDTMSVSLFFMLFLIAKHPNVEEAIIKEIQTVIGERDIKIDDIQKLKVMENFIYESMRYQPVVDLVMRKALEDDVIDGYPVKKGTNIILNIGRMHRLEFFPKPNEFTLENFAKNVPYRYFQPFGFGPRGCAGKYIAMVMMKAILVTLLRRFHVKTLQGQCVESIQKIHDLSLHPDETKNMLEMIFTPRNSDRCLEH
Sequence of Androgen receptor (Homo sapiens) (P10275 whole entry, looked up): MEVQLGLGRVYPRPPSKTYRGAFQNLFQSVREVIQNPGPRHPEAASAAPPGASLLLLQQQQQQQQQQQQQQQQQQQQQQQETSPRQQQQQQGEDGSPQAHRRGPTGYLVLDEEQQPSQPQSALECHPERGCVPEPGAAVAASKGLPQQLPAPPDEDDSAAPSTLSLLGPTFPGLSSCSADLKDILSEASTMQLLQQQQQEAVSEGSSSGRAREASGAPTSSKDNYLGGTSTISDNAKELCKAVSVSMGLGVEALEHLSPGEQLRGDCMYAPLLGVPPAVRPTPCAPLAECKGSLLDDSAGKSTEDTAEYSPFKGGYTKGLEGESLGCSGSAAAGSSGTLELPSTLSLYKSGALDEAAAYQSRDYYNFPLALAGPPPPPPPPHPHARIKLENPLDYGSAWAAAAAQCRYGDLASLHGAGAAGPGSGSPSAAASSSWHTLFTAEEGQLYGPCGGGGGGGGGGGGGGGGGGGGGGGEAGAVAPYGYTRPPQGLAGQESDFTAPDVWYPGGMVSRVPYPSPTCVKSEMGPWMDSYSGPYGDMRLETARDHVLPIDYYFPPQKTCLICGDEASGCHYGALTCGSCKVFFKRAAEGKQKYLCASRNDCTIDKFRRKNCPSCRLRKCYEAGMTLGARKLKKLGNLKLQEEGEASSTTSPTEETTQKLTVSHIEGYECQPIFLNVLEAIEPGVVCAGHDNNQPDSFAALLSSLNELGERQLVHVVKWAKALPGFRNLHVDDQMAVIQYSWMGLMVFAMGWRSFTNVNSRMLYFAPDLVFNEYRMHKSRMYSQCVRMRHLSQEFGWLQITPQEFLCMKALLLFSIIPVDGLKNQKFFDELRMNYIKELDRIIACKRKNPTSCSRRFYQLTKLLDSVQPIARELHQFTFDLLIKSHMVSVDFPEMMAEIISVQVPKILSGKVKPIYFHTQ
Sequence of Estrogen receptor (Homo sapiens) (P03372 whole entry, looked up): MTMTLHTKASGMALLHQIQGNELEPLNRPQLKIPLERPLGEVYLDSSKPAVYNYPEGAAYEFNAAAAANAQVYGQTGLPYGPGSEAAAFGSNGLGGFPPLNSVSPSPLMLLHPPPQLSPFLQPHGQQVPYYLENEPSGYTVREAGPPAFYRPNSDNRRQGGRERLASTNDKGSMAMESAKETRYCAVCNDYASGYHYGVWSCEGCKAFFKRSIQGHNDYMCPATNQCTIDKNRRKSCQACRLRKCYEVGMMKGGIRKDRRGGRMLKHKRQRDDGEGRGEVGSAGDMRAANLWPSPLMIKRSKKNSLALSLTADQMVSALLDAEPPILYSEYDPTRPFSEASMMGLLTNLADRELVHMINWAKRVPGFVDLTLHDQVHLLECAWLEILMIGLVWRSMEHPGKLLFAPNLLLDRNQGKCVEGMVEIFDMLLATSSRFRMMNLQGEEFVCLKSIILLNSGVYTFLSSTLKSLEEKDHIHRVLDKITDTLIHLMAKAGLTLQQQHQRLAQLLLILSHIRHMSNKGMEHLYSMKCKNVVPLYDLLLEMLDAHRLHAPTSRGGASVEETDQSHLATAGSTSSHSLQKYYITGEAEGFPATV

Fc1c(F)c(F)c(Br)c(F)c1F
inactive: [1] | [2] | [3] | [4] | [5] | [6] | [7] | [8] | [9] | [10] | [11]

CN1C(=O)CC(C)(c2ccccc2)C1=O (configuration not stated)
not listed: [16] | [17] | [18] | [19]
inactive: all other assays above

CC(C)OCC1CO1 (configuration not stated)
not listed: [16] | [17] | [18] | [19]
inactive: all other assays above

CC(=O)OCC(=O)[C@@]12OC(C)(C)O[C@@H]1C[C@H]1[C@@H]3C[C@H](F)C4=CC(=O)C=C[C@]4(C)[C@@]3(F)[C@@H](O)C[C@@]12C
inactive: [1] | [2] | [3] | [4] | [5] | [9] | [10] | Aromatase (Homo sapiens) | [11]

COc1cc2[nH]c(=O)[nH]c(=O)c2cc1OC
not listed: [14] | [16] | [17] | [18] | [19]
inactive: all other assays above

O=C(CCCN1CCN(c2ccc(F)cc2)CC1)NC1c2ccccc2CSc2ccccc21 (configuration not stated)
inactive: [1] | [5] | [9] | [13] | [14] | [15]
active: [2] 13.3 µM | [3] 26.6 µM | [4] 18.8 µM | [6] 10.6 µM | [7] 10.6 µM | [12] 21.3 µM [inconclusive]

O=C(CCCN1CCC(O)(c2ccc(Br)cc2)CC1)c1ccc(F)cc1
active: [2] 5.07 µM | [3] 2.85 µM | [4] 4.52 µM | [7] 10.1 µM
not listed: [6] | [16] | [17] | [18] | [19]
inactive: all other assays above

C/C=C/C=C/CCCCCCCO
active: [2] 21.7 µM | [3] 30.6 µM | [4] 24.3 µM | [7] 61.1 µM
not listed: [6] | [11] | [16] | [17] | [18] | [19]
inactive: all other assays above

COC(=O)CC(=O)C(C)(C)C
active: [3] 61.1 µM
not listed: [4] | [17] | [18] | [19]
inactive: all other assays above

COc1ccc(C(=O)c2cccc(O)c2)c(OC)c1
active: [13] 24.5 µM [activator] | [14] 6.84 µM | [15] 68.5 µM
not listed: [4] | [5] | [7] | [11] | [19]
inactive: all other assays above

CNCCCC1c2ccccc2C=Cc2ccccc21
active: [2] 4.52 µM | [3] 12.7 µM | [6] 4.52 µM | [7] 11.4 µM
not listed: [4] | [8] | [17] | [18] | [19]
inactive: all other assays above

CC(C)CCCCCOC(=O)CCCCC(=O)OCCCCCC(C)C
active: [2] 61.1 µM | [3] 61.1 µM
inactive: [1] | [16] | [5] | [6] | [7] | [8] | [9] | [10] | Aromatase (Homo sapiens) | [11]

CCCc1c(OCCCOc2ccc(OCC(=O)O)cc2)ccc(C(C)=O)c1O
not listed: [4] | [7] | [12] | Aromatase (Homo sapiens) | [16] | [19]
inactive: all other assays above

CCCCC1C(=O)N(c2ccccc2)N(c2ccc(O)cc2)C1=O (configuration not stated)
active: [2] 3.2 µM | [3] 5.69 µM | [18] 12.7 µM | [6] 3.59 µM | [7] 3.2 µM
inactive: [1] | [17] | [9] | [10] | Aromatase (Homo sapiens)

O=[N+]([O-])c1cccc(S(=O)(=O)NCCNS(=O)(=O)c2cccc([N+](=O)[O-])c2)c1
not listed: [3] | [19]
inactive: all other assays above

O=C(N[C@@H](c1ccccc1)[C@@H]1CCCCN1)c1cccc(C(F)(F)F)c1Cl
inactive: [1] | [9] | [13]
active: [2] 12.2 µM | [3] 13.7 µM | [5] 24.3 µM | [6] 24.3 µM | [7] 27.3 µM | Aromatase (Homo sapiens) 38.6 µM

CCc1nn(CCCN2CCN(c3cccc(Cl)c3)CC2)c(=O)n1CCOc1ccccc1
inactive: [1] | [13]
active: [2] 4.22 µM and 11.9 µM | [3] 7.5 µM | [16] 10.7 µM | [5] 22.1 µM | [6] 10.6 µM and 26.6 µM | [7] 11.9 µM and 26.6 µM | [9] 23.9 µM | [15] 7.5 µM and 26.6 µM | Aromatase (Homo sapiens) 29.8 µM and 33.5 µM | [11] 29.8 µM
29.8 µM (active) and inactive: [10]

Cc1cc(O)c2c(O)c3c(O)cccc3cc2c1
not listed: [4] | [7] | [12] | [13] | [14] | [15] | [16] | [19]
inactive: all other assays above

Cc1cc(O)c(C(C)C)cc1Cl
inactive and 49 µM (active): [9]
inactive and 61.1 µM (active): [3]
not listed: [4] | [17] | [18] | [19]
inactive: all other assays above

CC1=C(C=O)C(C)(C)CCC1
not listed: [4] | [17] | [18] | [19]
inactive: all other assays above

O=C(CCCCCCCCC#CI)Oc1ccccc1
active: [7] 13.3 µM
not listed: [4] | [9] | [12] | [13] | [14] | [15]
inactive: all other assays above

N#C[C@@H]1C[C@@H]2C[C@@H]2N1C(=O)[C@@H](N)C12CC3CC(CC(O)(C3)C1)C2
not listed: [4] | [6] | [7] | [8] | [12] | [17] | [18] | [19]
inactive: all other assays above

CCOC(=O)[C@@H](C)Oc1ccc(Oc2nc3ccc(Cl)cc3o2)cc1
active: [2] 68.6 µM | [4] 61.1 µM
not listed: [3] | [12] | [13] | [14] | [15] | [19]
inactive: all other assays above

CC1(C)C(=O)N(Br)C(=O)N1Cl
active: [2] 61.1 µM | [3] 61.1 µM
inactive: [1] | [16] | [5] | [6] | [7] | [8] | [9] | [10] | Aromatase (Homo sapiens) | [11]

Nc1ccc(S(=O)(=O)O)c(N)c1
not listed: [4] | [17] | [18] | [19]
inactive: all other assays above
